Source: PubChem BioAssay
SKKanGAS inh = blocks kanamycin growth of S. pyogenes SKKanGAS strain; inhibition, % at 7.5 µM; hit rate 1.3% among 300,000; BacTiter-Glo, 6 h;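 active = mean replicate score, as percent of positive control median, at least 50; inconclusive = mean below 50 but one replicate at or above 50; inactive = mean and every replicate below 50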;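 also: strain carries kanamycin resistance gene driven by streptokinase promoter and grows in 40 µg/ml kanamycin; loss of luminescence reflects streptokinase promoter inhibition or plain growth inhibition; 0% = median of DMSO wells and 100% = positive control at its reference dose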
aSyn 5UTR inh = MLPCN primary screen, SNCA 5' untranslated region; AID 1813; alpha-synuclein 5'UTR reporter, inhibitor activity; inhibition, % (tested at 7.5 µM); hit rate 0.82% among 300,000; in the data active = inhibition above about 60%; inconclusive = no clear call, values can overlap the other calls;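 also: H4 neuroglioblastoma cells stably carrying SNCA 5'UTR luciferase fusion; 0% = DMSO wells and 100% = positive control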
IEC-6 tox-1 = kills IEC-6 intestinal cells in KLF5 counter-screen | IEC-6 cytotoxicity, luminescence viability | inhibition, % at 5 µM | hit rate 0.78% among 290,000; in the data active = inhibition above about 22%;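 also: 0% = plate median of test compound wells and 100% = cytotoxic reference compound wells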
CSC inhib = cancer stem cell inhibition. hit rate 1.1% among 300,000. inhibition, % at 7.5 µM. cancer stem cell-like cells viability, luminescence; in the data active = inhibition above about 75%; inconclusive = no clear call, values can overlap the other calls; tested in HMLE shEcad cells
KLF5 inhibitor = kruppel-like factor 5 inhibition | DLD-1 KLF5 promoter-luciferase reporter, luminescence | AID 1700 | hit rate 0.23% among 290,000 | inhibition, % at 5 µM;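 active = inhibition above a per-plate limit of that plate's mean compound inhibition plus 3 SD, cut at about 60% in these data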;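 also: 0% = DMSO wells and 100% = LY294002 at 200 µM; higher means less KLF5 promoter-driven luciferase light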
KLF5 confirm = confirmation of KLF5 inhibitors. shares compounds with KLF5 inhibitor. DLD-1 KLF5 promoter firefly luciferase reporter, luminescence. inhibition, % at 4 µM. hit rate 79% among 610;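 active = inhibition above a set limit taken from the earlier primary screen, cut at about 63% in these data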;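 also: 0% = DMSO wells and 100% = LY294002 at 200 µM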
IEC-6 tox-2 = kills rat IEC-6 cells in KLF5 counter-screen. shares compounds with KLF5 inhibitor. IEC-6 rat intestinal cells, viability luminescence. inhibition, % at 4 µM. hit rate 56% among 610. AID 1905; in the data active = inhibition above about 23%;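 also: cells exposed to compounds for 48 hours before viability read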
An asterisk follows results filed as active; u = inconclusive; x = not tested or not shown; + = active, no number. Sampled rows, rich in hits. Any-hit rate of the full collection: about 3%.

SMILES	SKKanGAS inh	aSyn 5UTR inh	IEC-6 tox-1	CSC inhib	KLF5 inhibitor	KLF5 confirm	IEC-6 tox-2
COc1ccc(-c2nc3ccc(C)cn3c2NCc2ccccc2)cc1SC1CCCCC1	16	4	x	-10	x	x	x
COc1ccc(-n2ncc3c(N(C)C4CCCCC4)ncnc32)cc1	13	94*	5	19	74*	64*	1
CC(C)(C)c1nc2sc3c(c2c(=O)o1)CCCC3	20	5	-3	-5	69*	3	-6
COCc1cc(CN2CCCC(C(=O)Nc3ccc(-c4ccco4)cc3)C2)ccc1OC (stereo not given)	2	-40	-2	1	-29	x	x
Fc1ccc(-n2cc(-c3ccccc3)c3c(N4CCOCC4)ncnc32)cc1	13	2	4	54	6	x	x
CC(C)(C)C(=O)Nc1cc2nn(-c3ccccc3)nc2cc1Cl	x	x	6	x	83*	93*	9
CC(C)CC(=O)NC(c1cccs1)c1ccc2cccnc2c1O (stereo not given)	u	74*	12	102*	77*	86*	50*
CC(Sc1nnc(-c2ccc(OC(F)F)cc2)n1N)C(=O)NCC1CCCO1 (stereo not given)	16	-3	x	-7	x	x	x
O=C1C(Nc2ccccc2)=C(N2CCCCC2)C(=O)c2ccccc21	32	15	-3	4	64*	73*	-12
C=CCN=C1S/C(=C\N(C)C)C(=O)N1S(=O)(=O)c1ccc(C)cc1	x	x	x	11	x	x	x
CCCCN(CC)c1nc(-c2ccncc2)nc2ccccc12	9	30	1	30	-3	x	x
CCCC(=O)NC(c1ccc(Cl)cc1Cl)c1ccc2cccnc2c1O (stereo not given)	89*	64*	19	109*	82*	82*	53*
O=[N+]([O-])c1nn(-c2ccc3c(c2)OCCO3)n(O)c1=Nc1ccccc1	2	80*	-3	9	72*	82*	2
O=[N+]([O-])c1ccc(O)c(-c2cc(C(F)(F)F)nc(-c3ccccc3)n2)c1	94*	90*	13	88*	82*	86*	41*
CCC(=O)N(C1=C(NC)C(=O)c2ccccc2C1=O)C(C)C	-14	-1	3	-3	76*	15	4
COc1ccccc1NC1=C(N2CCCCC2)C(=O)c2ccccc2C1=O	1	51	11	144*	80*	90*	20
N#Cc1ccc(C(=O)Nc2ccc([N+](=O)[O-])cc2)c(F)c1	5	-14	0	x	-18	x	x
COc1ccc2c(C(=O)c3ccc(Cl)cc3)n(CCCC(N)=O)[n+]([O-])c2c1	4	-2	x	-11	x	x	x
Cc1cc(OCC(=O)NNC(=S)NC(=O)c2ccc(Br)o2)ccc1Cl	x	x	0	-1	-19	x	x
COc1ccc2nc(SCC(=O)N3CC(=O)Nc4ccccc43)c(C#N)cc2c1	10	33	2	22	-17	x	x
COc1cccc(Nc2nc(-c3ccccc3O)nc3ccccc23)c1	-1	-1	3	8	-26	x	x
O=C(N/N=C/c1cc(Cl)ccc1O)c1ccncc1	99*	-2	3	9	70*	88*	-4
Cc1nc(SCC(=O)Nc2nc3ccccc3s2)c(C#N)c(C)c1C	14	100*	5	18	96*	108*	27*
CCCCC(=O)NC(c1ccc(N(CC)CC)cc1)c1ccc2cccnc2c1O (stereo not given)	44	68*	11	+	68*	85*	44*
COc1ccccc1N1CCN(C(=O)c2ccc3c(c2)NC(=O)C(CSCc2ccccc2C)N3)CC1 (stereo not given)	13	-11	0	-2	-6	x	x
SMILES	SKKanGAS inh	aSyn 5UTR inh	IEC-6 tox-1	CSC inhib	KLF5 inhibitor	KLF5 confirm	IEC-6 tox-2
CC(C)(C)c1ccc(-c2noc(CCC(=O)NCc3ccco3)n2)cc1	2	77*	-1	5	62*	65*	11
NC(=O)CC(NC(=O)Cc1cccc2ccccc12)c1ccc(N2CCN(c3ccccn3)CC2)c([N+](=O)[O-])c1 (stereo not given)	2	31	0	-7	5	x	x
COc1cccc(C(=O)N/N=C/c2ccc(OC)c(COc3ccccc3C(N)=O)c2)c1	-1	-18	6	17	-5	x	x
Cc1c(NC(=O)c2cnc(Cl)c(Cl)c2)c(=O)n(-c2ccccc2)n1C	-14	-18	3	0	-19	x	x
CNC1=C(N(C(C)=O)c2ccc(Br)cc2)C(=O)c2ccccc2C1=O	57*	111*	14	105*	97*	94*	18
CCOC(=O)c1ccc(NS(=O)(=O)c2c(C)[nH]c(C)c2C(=O)N2CCCCC2)cc1	-4	29	-1	4	-14	x	x
